Results reported in PubChem BioAssay (NCI).
This is part of a sample that, as a whole, favours compounds with a hit. Of some 79,000 tested, about 15% had one in any assay. A number with no mark means an inactive call. Active and inactive are the calls of the source. No stated cut-off is given here; in the data, active means growth inhibition above about 70%; inactive means the rest.

What was measured:
[1] = NCI Yeast Anticancer Drug Screen. Data for the rad50 strain (AID 155);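 further: 0% = growth of vehicle-only cultures of the same strain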; conditions: S. cerevisiae rad50 strain growth inhibition; at 50.0 µM; active compounds read high
In short: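 Cells are treated with compound, grown, and their growth is then scored against vehicle-only cultures of the same repair-deficient yeast strain.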

[2] = NCI Yeast Anticancer Drug Screen. Data for the mec2-1 strain (AID 157); conditions: S. cerevisiae mec2-1 strain, at 50.0 µM, active compounds read high
In short: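 Mutant yeast (mec2-1) grown with compound; growth inhibition relative to vehicle control reported.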

[3] = NCI Yeast Anticancer Drug Screen. Data for the sgs1 mgt1 strain (AID 161);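 further: 0% = growth of cultures given vehicle only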; conditions: S. cerevisiae sgs1 mgt1 strain, at 50.0 µM, active compounds read high
In short: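 Percent growth inhibition was derived by comparing compound-exposed mutant yeast with vehicle-exposed cultures. The strain carries alterations in DNA damage repair.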

[4] = NCI Yeast Anticancer Drug Screen. Data for the cln2 rad14 strain (AID 165);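 further: 0% = growth equal to vehicle treated cultures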; conditions: S. cerevisiae cln2 rad14 strain, at 50.0 µM, active compounds read high
In short: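 Readout is yeast growth inhibition versus vehicle-treated controls, using a strain with cln2 and rad14 alterations exposed to compound.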

[5] = NCI Yeast Anticancer Drug Screen. Data for the bub3 strain (AID 167); conditions: S. cerevisiae bub3 mutant strain, at 50.0 µM, active compounds read high
In short: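 Part of a panel of yeast mutants defective in DNA damage repair or cell cycle regulation. Each strain is grown with compound, and inhibition is calculated relative to solvent-treated cultures.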

[6] = NCI Yeast Anticancer Drug Screen. Data for the mlh1 rad18 strain (AID 175); conditions: S. cerevisiae mlh1 rad18 strain growth inhibition; at 50.0 µM; active compounds read high
In short: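 Genetically defined yeast (DNA repair-deficient) exposed to compounds; growth inhibition determined relative to vehicle.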

SMILES: O=C(NC1=NC2C=CC([N+](=O)[O-])=CC2S1)C(=O)Nn1c(=S)[nH]c2ccccc2c1=O (stereo not drawn)
- growth inhibition [1]: 6.8%
- growth inhibition [2]: -14.9%
- growth inhibition [3]: 20.2%
- growth inhibition [4]: 10.8%
- growth inhibition [5]: 20.7%
- growth inhibition [6]: 24.1%

SMILES: CCOC(=O)c1cc(C)nc2c1c(=O)n(-c1ccccc1)c(=O)n2CCCCN1CCN(c2ncccn2)CC1
- growth inhibition [1]: 9.75%
- growth inhibition [2]: -32.4%
- growth inhibition [3]: 12.2%
- growth inhibition [4]: 7.45%
- growth inhibition [5]: -16.9%
- growth inhibition [6]: -38.5%

SMILES: CCCCCCSC[C@H](OC(C)=O)[C@@H](OC(C)=O)[C@@H](OC(C)=O)[C@@H](COC(C)=O)OC(C)=O
- growth inhibition [1]: -7%
- growth inhibition [2]: -14.8%
- growth inhibition [3]: 2.65%
- growth inhibition [4]: -2.95%
- growth inhibition [5]: 9%
- growth inhibition [6]: -5.35%

SMILES: N=C1N=C(N)CS1
- growth inhibition [1]: 2.6%
- growth inhibition [2]: -10%
- growth inhibition [3]: 3.8%
- growth inhibition [4]: 12.4%
- growth inhibition [5]: 25.9%
- growth inhibition [6]: 3.85%

SMILES: COc1ccc2cc(CN3CCC(C4CCNCC4)CC3)ccc2c1
- growth inhibition [1]: 15.6%
- growth inhibition [2]: -4.8%
- growth inhibition [3]: 1.55%
- growth inhibition [4]: 14.7%
- growth inhibition [5]: 20.8%
- growth inhibition [6]: 86% (active)

SMILES: Cc1ccc(/C=N/Nc2nncc3ccccc23)s1
- growth inhibition [1]: 14.8%
- growth inhibition [2]: 16.1%
- growth inhibition [3]: 16.7%
- growth inhibition [4]: 21.2%
- growth inhibition [5]: 21.7%
- growth inhibition [6]: 38.5%

SMILES: Cc1ccc(/C=N/Nc2ccccn2)s1
- growth inhibition [1]: -10.9%
- growth inhibition [2]: -12.5%
- growth inhibition [3]: -2%
- growth inhibition [4]: 11.4%
- growth inhibition [5]: -11.2%
- growth inhibition [6]: 0.7%

SMILES: COc1ccc2cc1Oc1ccc(cc1)C[C@@H]1c3cc(c(OC)cc3CCN1C)Oc1c(OC)c(OC)cc3c1[C@H](C2)N(C)CC3
- growth inhibition [1]: 22.1%
- growth inhibition [2]: -19.9%
- growth inhibition [3]: 6.25%
- growth inhibition [4]: 5.1%
- growth inhibition [5]: 9.4%
- growth inhibition [6]: -49.9%

SMILES: CC1CC(=O)N(N(C)C)C2(C#N)C(=O)N=C(N)C12C#N (stereo not drawn)
- growth inhibition [1]: 15.4%
- growth inhibition [2]: 22.6%
- growth inhibition [3]: -16.1%
- growth inhibition [4]: 2.75%
- growth inhibition [5]: -4%
- growth inhibition [6]: -4.75%

SMILES: COC(=O)c1ccc(NC(=O)O/N=C(\Cl)C(C)C)cc1
- growth inhibition [1]: -21.6%
- growth inhibition [2]: -20.7%
- growth inhibition [3]: 59.7%
- growth inhibition [4]: 8.85%
- growth inhibition [5]: 34.1%
- growth inhibition [6]: 0.75%

SMILES: COc1ccc(-c2coc3c4c(ccc3c2=O)OCO4)cc1OC
- growth inhibition [1]: 3.6%
- growth inhibition [2]: -13.4%
- growth inhibition [3]: 0.45%
- growth inhibition [4]: 7.2%
- growth inhibition [5]: -8.45%
- growth inhibition [6]: -30.8%

SMILES: CC(C)/C(Cl)=N/OC(=O)Nc1cccc(C(F)(F)F)c1
- growth inhibition [1]: 35.7%
- growth inhibition [2]: 38.3%
- growth inhibition [3]: 85% (active)
- growth inhibition [4]: 24.8%
- growth inhibition [5]: 65.5%
- growth inhibition [6]: -91.7%

SMILES: CC1=C2NCN(C)N=C2C(C#N)(C#N)C1(C#N)C#N
- growth inhibition [1]: 24%
- growth inhibition [2]: 35.4%
- growth inhibition [3]: -15.3%
- growth inhibition [4]: 2.25%
- growth inhibition [5]: -12.2%
- growth inhibition [6]: -13.1%

SMILES: Cc1ccc(NC(=O)/C(=N\NC(N)=O)c2c(O)c3ccccc3[nH]c2=O)cc1
- growth inhibition [1]: 1.45%
- growth inhibition [2]: 4.6%
- growth inhibition [3]: -10.5%
- growth inhibition [4]: 7.85%
- growth inhibition [5]: -3.05%
- growth inhibition [6]: -33%

SMILES: COc1cc(C)c2c(c1C=O)Oc1c(c(C)c(O)c3c1C(O)OC3=O)OC2=O (stereo not drawn)
- growth inhibition [1]: 25.3%
- growth inhibition [2]: -7.65%
- growth inhibition [3]: 4.85%
- growth inhibition [4]: 25.6%
- growth inhibition [5]: -4.85%
- growth inhibition [6]: -60.3%

SMILES: C=C1C2CCC3C4(C)CCCC(C)(C(=O)O)C4CCC3(C2)C1OC(=O)/C(C)=C/C (stereo not drawn)
- growth inhibition [1]: 22.4%
- growth inhibition [2]: 4.85%
- growth inhibition [3]: -7.05%
- growth inhibition [4]: 25.1%
- growth inhibition [5]: 0.75%
- growth inhibition [6]: -59.4%

SMILES: COc1ccc(-c2nc3ccccc3c(=S)n2OC(C)=O)cc1
- growth inhibition [1]: 68.5%
- growth inhibition [2]: 77.2% (active)
- growth inhibition [3]: 82.1% (active)
- growth inhibition [4]: 27.2%
- growth inhibition [5]: 90.2% (active)
- growth inhibition [6]: 78.2% (active)

SMILES: CCCCCCCCOC(=O)C12Oc3ccc(-c4ccc5c(c4O)C(O)=C4C(=O)CC(C)C(O)C4(C(=O)OCCCCCCCC)O5)c(O)c3C(O)=C1C(=O)CC(C)C2O (stereo not drawn)
- growth inhibition [1]: 16.4%
- growth inhibition [2]: 2.95%
- growth inhibition [3]: 11.4%
- growth inhibition [4]: 7.6%
- growth inhibition [5]: 33.6%
- growth inhibition [6]: -54.6%
